This is an account of results in ChEMBL document CHEMBL1961873, “Compounds: GSK PKIS; Assays: Nanosyn kinase panel” (2012).

Values joined by “and” are separate entries in the source; they are usually repeats but may differ in a detail not shown here. Equal values may be shown once.

In one assay the target is Rho-associated protein kinase 2 (Homo sapiens) (UniProt O75116). The note with it: at 0.1 µM.
Sequence of Rho-associated protein kinase 2 (Homo sapiens) (O75116 whole entry, looked up): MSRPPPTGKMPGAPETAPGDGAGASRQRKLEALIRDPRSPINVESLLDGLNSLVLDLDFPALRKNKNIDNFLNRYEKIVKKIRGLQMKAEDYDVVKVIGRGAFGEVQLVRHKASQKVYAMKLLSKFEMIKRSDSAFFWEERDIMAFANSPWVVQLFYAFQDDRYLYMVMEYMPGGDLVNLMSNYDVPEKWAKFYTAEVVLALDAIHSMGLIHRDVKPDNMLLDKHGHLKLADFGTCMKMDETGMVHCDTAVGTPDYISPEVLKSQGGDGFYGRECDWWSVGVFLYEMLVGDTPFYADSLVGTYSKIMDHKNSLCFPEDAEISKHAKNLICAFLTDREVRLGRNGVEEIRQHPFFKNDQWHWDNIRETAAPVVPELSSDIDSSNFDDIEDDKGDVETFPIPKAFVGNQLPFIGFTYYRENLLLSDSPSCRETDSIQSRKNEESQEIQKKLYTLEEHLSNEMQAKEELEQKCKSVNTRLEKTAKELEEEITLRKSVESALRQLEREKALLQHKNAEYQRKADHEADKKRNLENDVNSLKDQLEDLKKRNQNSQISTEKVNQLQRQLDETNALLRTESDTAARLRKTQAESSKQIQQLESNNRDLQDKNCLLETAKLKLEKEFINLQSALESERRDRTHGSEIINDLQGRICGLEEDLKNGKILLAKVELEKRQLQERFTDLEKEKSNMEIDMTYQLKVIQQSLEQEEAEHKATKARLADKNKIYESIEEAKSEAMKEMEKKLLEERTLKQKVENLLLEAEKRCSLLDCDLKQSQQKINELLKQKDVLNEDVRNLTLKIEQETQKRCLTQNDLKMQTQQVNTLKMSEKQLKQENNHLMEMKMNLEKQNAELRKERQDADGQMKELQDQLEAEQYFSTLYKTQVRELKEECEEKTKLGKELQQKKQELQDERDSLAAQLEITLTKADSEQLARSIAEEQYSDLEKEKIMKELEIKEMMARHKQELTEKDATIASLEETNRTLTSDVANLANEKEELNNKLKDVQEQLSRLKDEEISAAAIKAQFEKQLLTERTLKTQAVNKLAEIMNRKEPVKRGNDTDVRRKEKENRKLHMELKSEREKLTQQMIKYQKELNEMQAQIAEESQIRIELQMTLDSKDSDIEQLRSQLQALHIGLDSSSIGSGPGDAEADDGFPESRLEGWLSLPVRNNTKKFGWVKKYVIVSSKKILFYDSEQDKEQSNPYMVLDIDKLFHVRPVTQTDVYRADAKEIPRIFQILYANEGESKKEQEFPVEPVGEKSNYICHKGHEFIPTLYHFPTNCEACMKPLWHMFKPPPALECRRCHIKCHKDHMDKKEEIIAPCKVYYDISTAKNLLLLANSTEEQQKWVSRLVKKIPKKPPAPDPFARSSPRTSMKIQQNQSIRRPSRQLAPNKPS
Consider `CCCNc1cccc(-n2ncc3c(N/N=C/c4ccncc4)ncnc32)c1`, for which the inhibition (commonly the change of the read-out against control, counted positive when it falls) amounted to 4.97%.
On the same count and under the same terms, the value for `COC(=O)Nc1nc2ccc(Oc3ccc(NC(=O)Nc4cc(C(F)(F)F)ccc4F)cc3)cc2s1` was 0.66%; that for `N#Cc1ccc2c(-c3ccnc(NC4CC4)n3)c(-c3ccc(F)cc3)nn2c1` was 0.99%; that for `Fc1cccc(COc2ccc(Nc3ncncc3C#Cc3ccccc3)cc2Cl)c1` was 3.76%.
In the case of `NS(=O)(=O)c1cccc(N/C=C2\C(=O)Nc3ccccc32)c1`, the inhibition was 2.91%.
Regarding `COc1ccccc1-c1cc(/C=C2\C(=O)Nc3ncc(Br)cc32)cc(Br)c1O`, the inhibition is 1.89%.
In the case of `COC(=O)Nc1nc2cc(Oc3ccc(NC(=O)Nc4ccccc4)cc3)ccc2[nH]1`, the inhibition amounted to 8.68%.
Take `O=C(O[C@H]1CN[C@H](C#Cc2cc3ncnc(Nc4ccc5c(cnn5Cc5ccccc5)c4)c3s2)C1)N1CCOCC1`: the inhibition is -1.02%.
Regarding `CCn1c(-c2nonc2N)nc2cncc(C(=O)NCCNC)c21`, the inhibition was determined as 80.6%.
For `Cc1cc(O)cc(C)c1/C=C/c1cncc(C(=O)OC(C)(C)C)c1`, the inhibition is 4.67%.
As for `N#Cc1cccc(Nc2ncc(-c3ccccc3)o2)c1`, the inhibition worked out at 2%.
As to `CNC(=O)c1sc(-n2cnc3cc(OC)c(OC)cc32)cc1OCc1ccccc1C(F)(F)F`, the inhibition worked out at 2.94%.
Still for that read-out and setting: to `COc1ccc2ncn(-c3cc(O[C@H](C)c4ccccc4C(F)(F)F)c(C(N)=O)s3)c2c1` belongs -0.01%.
In the case of `COc1ccc(-c2nn3ncccc3c2-c2ccnc(Nc3ccc(F)c(F)c3)n2)cc1`, the inhibition came out at 3.85%.
Turning to `Cc1cc(O)cc(C)c1/C=C/c1cncc(C(N)=O)c1`, the inhibition was found to be 3.18%.
Same read-out and setting: the value for `Fc1ccc(Nc2nccc(-c3c(-c4ccc(C(F)(F)F)cc4)nn4ncccc34)n2)cc1F` was 1.24%; that for `c1ccc(-c2n[nH]cc2-c2ccnc(-c3ccc(OCCn4ccnc4)cc3)c2)nc1` was 5.64%.
`COc1cc(N2CCN(C(C)C)CC2)ccc1Nc1nc(Nc2cccc(F)c2C(=O)O)c2cc[nH]c2n1`: the inhibition came out at 2.05%.
For `CS(=O)(=O)Nc1ccc(-c2cc(-c3ccccc3)cc(C(N)=O)c2N)cc1`, the inhibition came out at 0.41%.
As to `Nc1ncnc2occ(-c3ccc(NC(=O)Nc4cc(C(F)(F)F)ccc4F)cc3)c12`, the inhibition was 7.01% and 2.27%.
Same read-out and setting: the value for `COc1cc2c(cc1Nc1nc(Nc3cccc(F)c3C(N)=O)c3cc[nH]c3n1)N(C(=O)CN1CCN(C(C)C)CC1)CC2` was 0.62%; that for `CCS(=O)(=O)c1ccc(OC)c(Nc2ncc(-c3cccc(C(C)=O)c3)o2)c1` was 1.98%.
As for `CC(C)c1ccc(-c2cc(-c3c[nH]nc3-c3ccccn3)ccn2)cc1`, the inhibition worked out at 0.45%.
For `O=C(O[C@H]1CN[C@H](C#Cc2cc3ncnc(Nc4ccc5c(ccn5Cc5cc(F)ccc5F)c4)c3s2)C1)N1CCOCC1`, the inhibition stood at 2.86%.
Consider `CN(c1ccc(NC(=O)NCCN2CCOCC2)cc1)c1ccnc(Nc2ccc(CS(C)(=O)=O)cc2)n1`, for which the inhibition came out at 4.87%.
With `NS(=O)(=O)c1ccc(N/N=C2\C(=O)Nc3cccc(CCc4ccncc4)c32)cc1`, the inhibition worked out at 0.96%.
For the compound `CNC(=O)c1cncc(/C=C/c2ccccc2C)c1`, the inhibition is 4.29%.
Still for that read-out and setting: to `CN1CCC(C(=O)Nc2n[nH]c3nc(-c4ccc(O)cc4)c(Br)cc23)CC1` belongs 3.65% and -0.14%; to `COc1c(C(N)=O)cc(-c2ccc(Cl)cc2)cc1-c1ccc(S(N)(=O)=O)cc1`, 2.99%.
Still for that read-out and setting: to `CN1CCN(Cc2ccc(-c3cc4ncnc(Nc5ccc(OCc6cccc(F)c6)c(Cl)c5)c4s3)o2)CC1` belongs 1.84% and 3.91%; to `NC(=O)c1ccc2c(-c3ccnc(NCCCO)n3)c(-c3ccc(F)cc3)nn2c1`, 3.55%.

The target is the same in another assay. The note with it: at 1 µM.
For the compound `CCCNc1cccc(-n2ncc3c(N/N=C/c4ccncc4)ncnc32)c1`, the inhibition was determined as 28.1%.
Same read-out and setting: to `COC(=O)Nc1nc2ccc(Oc3ccc(NC(=O)Nc4cc(C(F)(F)F)ccc4F)cc3)cc2s1` belongs 1.17%; to `N#Cc1ccc2c(-c3ccnc(NC4CC4)n3)c(-c3ccc(F)cc3)nn2c1`, 0.79%; to `Fc1cccc(COc2ccc(Nc3ncncc3C#Cc3ccccc3)cc2Cl)c1`, 7.12%.
The same measure, in the same setting: the value for `NS(=O)(=O)c1cccc(N/C=C2\C(=O)Nc3ccccc32)c1` was 5.46%; that for `COc1ccccc1-c1cc(/C=C2\C(=O)Nc3ncc(Br)cc32)cc(Br)c1O` was 2.15%.
`COC(=O)Nc1nc2cc(Oc3ccc(NC(=O)Nc4ccccc4)cc3)ccc2[nH]1`: the inhibition was found to be 17.2%.
Turning to `O=C(O[C@H]1CN[C@H](C#Cc2cc3ncnc(Nc4ccc5c(cnn5Cc5ccccc5)c4)c3s2)C1)N1CCOCC1`, the inhibition is -1.36%.
For `CCn1c(-c2nonc2N)nc2cncc(C(=O)NCCNC)c21`, the inhibition was found to be 90.4%.
Consider `Cc1cc(O)cc(C)c1/C=C/c1cncc(C(=O)OC(C)(C)C)c1`, for which the inhibition amounted to 3.55%.
Regarding `N#Cc1cccc(Nc2ncc(-c3ccccc3)o2)c1`, the inhibition came to 6.5%.
For `CNC(=O)c1sc(-n2cnc3cc(OC)c(OC)cc32)cc1OCc1ccccc1C(F)(F)F`, the inhibition is 1.36%.
Still for that read-out and setting: the value for `COc1ccc2ncn(-c3cc(O[C@H](C)c4ccccc4C(F)(F)F)c(C(N)=O)s3)c2c1` was -0.4%.
Still for that read-out and setting: the value for `COc1ccc(-c2nn3ncccc3c2-c2ccnc(Nc3ccc(F)c(F)c3)n2)cc1` was 6.06%; that for `Cc1cc(O)cc(C)c1/C=C/c1cncc(C(N)=O)c1` was 2.02%.
For `Fc1ccc(Nc2nccc(-c3c(-c4ccc(C(F)(F)F)cc4)nn4ncccc34)n2)cc1F`, the inhibition was determined as 2.36%.
Regarding `c1ccc(-c2n[nH]cc2-c2ccnc(-c3ccc(OCCn4ccnc4)cc3)c2)nc1`, the inhibition turned out to be 7.73%.
With `COc1cc(N2CCN(C(C)C)CC2)ccc1Nc1nc(Nc2cccc(F)c2C(=O)O)c2cc[nH]c2n1`, the inhibition came to 5.77%.
With `CS(=O)(=O)Nc1ccc(-c2cc(-c3ccccc3)cc(C(N)=O)c2N)cc1`, the inhibition worked out at 1.85%.
As for `Nc1ncnc2occ(-c3ccc(NC(=O)Nc4cc(C(F)(F)F)ccc4F)cc3)c12`, the inhibition was 40% and 27.8%.
The same measure, in the same setting: to `COc1cc2c(cc1Nc1nc(Nc3cccc(F)c3C(N)=O)c3cc[nH]c3n1)N(C(=O)CN1CCN(C(C)C)CC1)CC2` belongs 2.82%.
As for `CCS(=O)(=O)c1ccc(OC)c(Nc2ncc(-c3cccc(C(C)=O)c3)o2)c1`, the inhibition is 6.73%.
Turning to `CC(C)c1ccc(-c2cc(-c3c[nH]nc3-c3ccccn3)ccn2)cc1`, the inhibition amounted to 1.63%.
`O=C(O[C@H]1CN[C@H](C#Cc2cc3ncnc(Nc4ccc5c(ccn5Cc5cc(F)ccc5F)c4)c3s2)C1)N1CCOCC1`: the inhibition turned out to be 5.23%.
As to `CN(c1ccc(NC(=O)NCCN2CCOCC2)cc1)c1ccnc(Nc2ccc(CS(C)(=O)=O)cc2)n1`, the inhibition was determined as 18.1%.
In the case of `NS(=O)(=O)c1ccc(N/N=C2\C(=O)Nc3cccc(CCc4ccncc4)c32)cc1`, the inhibition is 1.68%.
Consider `CNC(=O)c1cncc(/C=C/c2ccccc2C)c1`, for which the inhibition is 8.78%.
Regarding `CN1CCC(C(=O)Nc2n[nH]c3nc(-c4ccc(O)cc4)c(Br)cc23)CC1`, the inhibition was 7.61% and 0.92%.
`COc1c(C(N)=O)cc(-c2ccc(Cl)cc2)cc1-c1ccc(S(N)(=O)=O)cc1`: the inhibition came to 5.06%.
The same measure, in the same setting: to `CN1CCN(Cc2ccc(-c3cc4ncnc(Nc5ccc(OCc6cccc(F)c6)c(Cl)c5)c4s3)o2)CC1` belongs 2.16% and 8.24%; to `NC(=O)c1ccc2c(-c3ccnc(NCCCO)n3)c(-c3ccc(F)cc3)nn2c1`, 5.31%.
